Measured values from PubChem BioAssay (EPA / NIEHS).
Results filed as inconclusive are left out. Calls of active or inactive are those of the source. Rule for the calls, unless noted: active = hit-call score of the fitted dose curve at least 0.9, where 1 is the maximum; inconclusive = response in the unintended direction; inactive = score below 0.9.

Assays:
[1] = Tanguay_ZF_120hpf_CFIN_legacy: (Legacy) Oregon State University Tanguay Lab 120 Hour Post-fertilization zebrafish Assay for Caudal Fin Malformation (AID 2283649)
In short: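 Binary presence or absence of caudal fin malformation at 120 hpf, read by brightfield microscopy, with DMSO as baseline. Larvae came from 5D wild-type embryos exposed statically from 6 hpf at 28C after pronase dechorionation.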

[2] = Tanguay_ZF_120hpf_PIG_legacy: (Legacy) Oregon State University Tanguay Lab 120 Hour Post-fertilization zebrafish Assay for Pigmentation Malformation (AID 2283650)
In short: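 Endpoint is incidence of abnormal pigmentation at 120 hpf in dechorionated 5D zebrafish exposed singly from 6 hpf at 28C, DMSO vehicle at 0.64%. Embryos dying by 24 or 120 hpf are excluded from scoring.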

[3] = Tanguay_ZF_120hpf_CIRC_legacy: (Legacy) Oregon State University Tanguay Lab 120 Hour Post-fertilization zebrafish Assay for Circulatory Malformation (AID 2283651)
In short: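 Binary circulatory malformation call at 120 hpf by brightfield imaging of zebrafish larvae; chorion removed at 4 hpf, static exposure from 6 hpf in sealed dark plates at 28C, final DMSO 0.64%; non-mortality endpoints skipped if embryo died.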

[4] = Tanguay_ZF_120hpf_TRUN_legacy: (Legacy) Oregon State University Tanguay Lab 120 Hour Post-fertilization zebrafish Assay for Truncated Body (AID 2283655)
In short: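 Truncated body is recorded as a binary endpoint at 120 hpf by brightfield imaging of wild-type 5D larvae. Exposure runs statically from 6 hpf at 28C with 0.64% DMSO; embryos dying earlier are not scored.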

[5] = Tanguay_ZF_120hpf_NC_legacy: (Legacy) Oregon State University Tanguay Lab 120 Hour Post-fertilization zebrafish Assay for Notochord and Tail Malformation (AID 2283656)
In short: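 Binary scoring of notochord distortion by brightfield microscopy; embryos dying were not scored. Wild-type Tropical 5D embryos, chorion removed, exposed singly and statically from 6 to 120 hpf, 28C, sealed, 0.64% DMSO.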

[6] = Tanguay_ZF_120hpf_TR_legacy: (Legacy) Oregon State University Tanguay Lab 120 Hour Post-fertilization zebrafish Assay for Touch Response (AID 2283667)
In short: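 Readout is presence or absence of touch response in 120 hpf zebrafish larvae, assessed by brightfield observation after continuous static exposure at 28C. Final vehicle was 0.64% (vol/vol) DMSO.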

[7] = CCTE_Padilla_ZF_144hpf_TERATOSCORE: (Legacy) CCTE's 144 Hour Post-fertilization zebrafish Assay Teratoscore, Padilla Lab (AID 2283679; active = hit-call score of the fitted dose curve at least 0.9, where 1 is the maximum; inactive = score below 0.9;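 for AC50: zebrafish embryos with chorions exposed by immersion from 6-8 hpf to 5 dpf with daily renewal; teratogenicity score from eye scoring of death hatching and malformations at 144 hpf; higher score means more developmental defects relative to DMSO baseline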)
In short: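 Larvae scored by eye at 144 hpf for death, hatching and malformations after a day in clean Hanks'. Before that, daily-renewed exposure at 80 uM (0.4% DMSO, 26C) from roughly 6-8 hpf through 5 dpf, 4 embryos per chemical.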

[8] = Tanguay_ZF_120hpf_ActivityScore_legacy: (Legacy) Oregon State University Tanguay Lab 120 Hour Post-fertilization zebrafish Assay Score for Activity (AID 2283742);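 for AC50: dechorionated Tropical 5D wild-type zebrafish embryos held singly per well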
In short: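 In this whole-embryo screen, dechorionated zebrafish were exposed from 6 hpf until 120 hpf at 28C under a 0.64% DMSO vehicle. Developmental malformations and death were recorded by brightfield microscopy as binary endpoints.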

[9] = Tanguay_ZF_120hpf_SWIM_legacy: (Legacy) Oregon State University Tanguay Lab 120 Hour Post-fertilization zebrafish Assay for Swim Bladder Malformation (AID 2283654);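 note: swim bladder malformation in each larva scored yes or no under brightfield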
In short: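 Static waterborne exposure of single dechorionated Tropical 5D zebrafish embryos, 6–120 hpf, 28C, 0.64% DMSO final. Read-out: swim bladder malformation, present/absent, relative to DMSO negative control; trimethyltin chloride 5uM served as positive control.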

[10] = CCTE_Simmons_CellTiterGLO_HEK293T: Viability Assessment in CCTE's Assays for Thyroperoxidase (TPO) Inhibition, Simmons Lab (AID 2283665);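 for AC50: cells exposed to compound for 24 h before readout; actives reduce ATP signal below DMSO vehicle meaning cytotoxicity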
In short: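 Luciferase-coupled ATP content after 24 h exposure gives viability; 8-point series from 5 nM to 87.5 uM final in 0.5% DMSO. Human HEK293T cells, 1% FBS medium, three biological replicates, dichlone positive control.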

[11] = read-out: kallikrein-3 (KLK3), KLK3 (gene 354); experiment: LTEA_HepaRG_KLK3: Life Technologies and Expression Analysis (LTEA) Assay for kallikrein-3 (KLK3) using HepaRG (AID 2283652; active = hit-call score of the fitted dose curve at least 0.9, where 1 is the maximum; inactive = score below 0.9); settings: mRNA level, 48 h; actives raise or lower the signal
In short: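 KLK3 transcript levels were measured by TaqMan qRT-PCR with normalisation to three housekeeping genes. HepaRG cultures received chemicals for 48 h at up to 100 uM (half-log, 8 points, 0.5% DMSO vehicle), fitted in both directions against DMSO.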

[12] = read-out: solute carrier (SLC22A6), SLC22A6 (gene 9356); experiment: LTEA_HepaRG_SLC22A6: Life Technologies and Expression Analysis (LTEA) Assay for solute carrier (SLC22A6) using HepaRG (AID 2283653; active = hit-call score of the fitted dose curve at least 0.9, where 1 is the maximum; inactive = score below 0.9); settings: mRNA level, 48 h; actives raise or lower the signal
In short: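 Read-out is SLC22A6 transcript level by qRT-PCR, normalised to three housekeeping genes and fitted for gain or loss relative to 0.5% DMSO vehicle. Human HepaRG cells received chemicals at up to 100 uM for 48 h.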

[13] = read-out: solute carrier (SLC10A1), SLC10A1 (gene 6554); experiment: LTEA_HepaRG_SLC10A1: Life Technologies and Expression Analysis (LTEA) Assay for solute carrier (SLC10A1) using HepaRG (AID 2283657; active = hit-call score of the fitted dose curve at least 0.9, where 1 is the maximum; inactive = score below 0.9); settings: mRNA level, 48 h; actives raise or lower the signal
In short: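 Cryopreserved HepaRG cells are thawed, plated and cultured 48 h; medium is then switched to serum-free induction medium and chemicals added (8 points, max 100 uM, 0.5% DMSO). After 48 h, RNA is isolated and SLC10A1 quantified by qRT-PCR.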

[14] = read-out: matrix metalloproteinase-1 (MMP1), MMP1 (gene 4312); experiment: LTEA_HepaRG_MMP1: Life Technologies and Expression Analysis (LTEA) Assay for matrix metalloproteinase-1 (MMP1) using HepaRG (AID 2283658; active = hit-call score of the fitted dose curve at least 0.9, where 1 is the maximum; inactive = score below 0.9); settings: mRNA level, 48 h; actives raise or lower the signal
In short: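 HepaRG, ~100,000 cells/well, 48 h pre-culture; serum-free induction medium; test chemical 8 conc (max 100 uM, half-log), duplicate, 48 h; 0.5% DMSO; qRT-PCR MMP1, housekeeping-normalized; gain/loss fit vs DMSO.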

[15] = read-out: Cytochrome P450 (CYP24A1_1), CYP24A1 (gene 1591); experiment: LTEA_HepaRG_CYP24A1_1: Life Technologies and Expression Analysis (LTEA) Assay for Cytochrome P450 (CYP24A1_1) using HepaRG (AID 2283671; active = hit-call score of the fitted dose curve at least 0.9, where 1 is the maximum; inactive = score below 0.9); settings: mRNA level, 48 h; actives raise or lower the signal
In short: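 Cultures of human HepaRG were treated in duplicate for 48 h (0.5% DMSO vehicle, highest dose 100 uM). CYP24A1 mRNA by qRT-PCR, normalized to ACTB, GAPDH, POLR2A.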

[16] = CEETOX_H295R_MTT_cell_viability: Viability Assessment in the CeeTox HT-H295R MTT Assay (AID 2283718; active = hit-call score of the fitted dose curve at least 0.9, where 1 is the maximum; inactive = score below 0.9;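 for AC50: curve fitted both ways so AC50 may mark viability loss or gain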)
In short: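 H295R cells prestimulated 48 h with 10 uM forskolin, then exposed 48 h to test chemical (0.1% DMSO final). Viability by MTT (0.5 mg/ml, 4 h, 37 C), absorbance 570/650 nm; percent change versus DMSO, bidirectional fit.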

[17] = STM_H9_OrnCyssISnorm_ratio: Stemina devTOX quickPredict H9 human embryonic stem cell (hESC)-based Assay for Ornithine (ORN):Cystine (CYSS) Ratio (AID 2283714)
In short: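 H9 hESC, 72h, q24h re-dose; last-day media → acetonitrile deproteinization → UPLC-HRMS. ORN:CYSS ratio from isotope-normalized EIC areas, vs 0.1% DMSO; MTX references on each plate.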

In the case of O=C1C2(Cl)C3(Cl)C4(Cl)C(Cl)(Cl)C5(Cl)C3(Cl)C1(Cl)C5(Cl)C24Cl (stereo not drawn), the outcome [1] was “inactive”, the outcome [2] was “inactive” and the outcome [3] was “inactive”. The AC50 [4] was 15.2 µM (active), the outcome [5] was “inactive” and the AC50 [6] was 34.8 µM (active). For the same compound, the AC50 [7] was 3.4 µM (active) and the AC50 [8] was 71 µM (active).

With CC(C)(c1ccccc1)c1ccc(O)c(C(C)(C)c2ccccc2)c1 the outcome [1] was “inactive”, the outcome [2] was “inactive” and the outcome [3] was “inactive”. For the same compound, the outcome [9] was “inactive”, the outcome [4] was “inactive” and the AC50 [10] was 5.35 µM (active). The outcome [6] was “inactive”, the AC50 [7] was 4.58 µM (active) and the outcome [8] was “inactive”.

In the case of NC(=O)O, the outcome [1] was “inactive”, the outcome [3] was “inactive” and the outcome [11] was “inactive”. For the same compound, the outcome [12] was “inactive”, the outcome [9] was “inactive” and the outcome [4] was “inactive”. For the same compound, the outcome [5] was “inactive”, the outcome [13] was “inactive” and the outcome [14] was “inactive”. For the same compound, the outcome [6] was “inactive”, the outcome [15] was “inactive” and the outcome [7] was “inactive”. The outcome [8] was “inactive”.

For CN(C)N=O, the outcome [1] was “inactive”, the outcome [3] was “inactive” and the outcome [4] was “inactive”. The outcome [5] was “inactive”, the outcome [6] was “inactive” and the outcome [7] was “inactive”. For the same compound, the outcome [8] was “inactive”.

With CCOP(=S)(OCC)Oc1nc(Cl)c(Cl)cc1Cl the outcome [1] was “inactive”, the outcome [2] was “inactive” and the outcome [3] was “inactive”. The outcome [4] was “inactive”, the outcome [5] was “inactive” and the AC50 [10] was 17.9 µM (active). The outcome [6] was “inactive”, the AC50 [7] was 4.72 µM (active) and the AC50 [16] was 93.2 µM (active). The outcome [8] was “inactive”.

For OCc1ccco1, the outcome [10] was “inactive”.

With CCCCCCCCC(=O)NCc1ccc(O)c(OC)c1 the outcome [16] was “inactive”.

With Oc1ccc(-c2ccccc2)cc1 the outcome [16] was “inactive”.

For Clc1ccc(COC(Cn2ccnc2)c2ccc(Cl)cc2Cl)cc1 (stereo not drawn), the AC50 [10] was 22.4 µM (active).

In the case of Clc1ccc(C2(Cn3cncn3)CC(Br)CO2)c(Cl)c1 (stereo not drawn), the AC50 [10] was 95.2 µM (active).

With CC1(C)CCC(Cc2ccc(Cl)cc2)C1(O)Cn1cncn1 (stereo not drawn) the AC50 [10] was 89 µM (active) and the outcome [16] was “inactive”.

In the case of O=C(Cc1ccccc1)c1ccccc1, the outcome [16] was “inactive”.

For CCCCCCCCSC(=O)Oc1cc(Cl)nnc1-c1ccccc1, the outcome [10] was “inactive”.

In the case of CCOC(=O)Nc1cccc(OC(=O)Nc2ccccc2)c1, the AC50 [10] was 16.6 µM (active).

In the case of Nc1ccc(-c2ccc(N)c(Cl)c2)cc1Cl, the outcome [16] was “inactive”.

In the case of ClC(Cl)=C(Cl)C(Cl)=C(Cl)Cl, the outcome [16] was “inactive”.

For C[C@H]1CCCC(=O)CCC/C=C/c2cc(O)cc(O)c2C(=O)O1, the AC50 [10] was 89.2 µM (active) and the AC50 [16] was 69.8 µM (active).

In the case of CCC1(c2ccc(N)cc2)CCC(=O)NC1=O (stereo not drawn), the outcome [16] was “inactive”.

In the case of C1CCC(NC2CCCCC2)CC1, the outcome [16] was “inactive”.

With C(=NC1CCCCC1)=NC1CCCCC1 the outcome [16] was “inactive”.

With CC(C)c1cccc(C(C)C)c1O the AC50 [10] was 84.6 µM (active).

For CCOP(=S)(OCC)SCCS(=O)(=O)CC, the outcome [16] was “inactive”.

With COP(=O)(OC)O/C(=C\Cl)c1cc(Cl)c(Cl)cc1Cl the AC50 [10] was 25 µM (active) and the outcome [16] was “inactive”.

In the case of O=c1[nH]c(=O)[nH]c(=O)[nH]1, the outcome [2] was “inactive”, the outcome [3] was “inactive” and the outcome [4] was “inactive”. For the same compound, the outcome [5] was “inactive”, the outcome [6] was “inactive” and the outcome [7] was “inactive”. The outcome [8] was “inactive”.

With CN(CCCC(=O)c1cccnc1)N=O the outcome [16] was “inactive”.

In the case of CC(C)OC(=O)Nc1ccccc1, the AC50 [16] was 2.64 µM (active).

For NNC(=S)NN, the outcome [10] was “inactive” and the outcome [16] was “inactive”.

For c1cc[c]([Hg][c]2ccccc2)cc1, the AC50 [16] was 24.7 µM (active).

With Cc1ccc(N)cc1Cl the AC50 [10] was 18.4 µM (active).

For Fc1ccc(C2(Cn3cncn3)OC2c2ccccc2Cl)cc1 (stereo not drawn), the outcome [16] was “inactive”.

For CC(C)(c1ccc(OCC2CO2)cc1)c1ccc(OCC2CO2)cc1 (stereo not drawn), the AC50 [10] was 83.7 µM (active) and the outcome [17] was “inactive”.

With C[C@]12CC[C@H](O)CC1=CC[C@@H]1[C@@H]2CC[C@]2(C)C(=O)CC[C@@H]12 the outcome [16] was “inactive”.

In the case of C=CC(=O)N(C)C, the outcome [16] was “inactive”.

For Cc1ccc2ccccc2c1C, the AC50 [10] was 17.4 µM (active).

With O=C(OC1CCCCC1)c1ccccc1C(=O)OC1CCCCC1 the AC50 [16] was 28.6 µM (active).
